Sampled rows, rich in hits. Any-hit rate of the full collection: about 3.4%.
GAA850 FXN act – increases GAA850 frataxin promoter reporter activity | HEK293 lucGAA850 FXN promoter luciferase reporter, 24 h; percent of 10 µM SAHA response | activation, % at 6 µM | 0.56% of 360,000 active | AID 540364;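 active means activation above the average of all compounds screened plus 3 SD, cutoff fixed separately per campaign, cut at about 7.5% in these data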;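 further: 0% = DMSO wells and 100% = 10 µM SAHA wells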
SMARCA2 act – SMARCA2 function activation, primary screen. activation, % at 9.1 µM. MG213 cells, MMTV-luciferase reporter, dexamethasone, overnight. 1% of 370,000 active; in the data active means activation above about 7.8%;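 further: 0% = vehicle wells and 100% = reference activator wells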
Gli-Sufu antag – Gli-Sufu pathway antagonism; Sufu-KO-LIGHT fibroblasts, Gli luciferase reporter luminescence; inhibition, % at 5 µM; 0.74% of 340,000 active; AID 588413;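 active means inhibition above about 55%, limit read from the data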;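 further: 0% = DMSO-treated cells and 100% = wells with medium but no cells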
H9c2 protect – myocardial damage modulation in H9c2 cells; H9c2 cardiomyocytes, H2O2 injury protection, ATPLite, 2 h; protection from H2O2 cell death, % at 20 µM; 0.63% of 360,000 active;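 active means compounds giving at least 50% protection of heart cells from peroxide-induced death in the single-dose screen, raw or plate-pattern-corrected value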;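 further: 0% = DMSO wells with peroxide and 100% = DMSO wells without peroxide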
COUP-TFII inh – inhibitors of human COUP-TFII (NR2F2). P24468. HEK293T NGFI-A luciferase reporter, luminescence. inhibition, % at 8.6 µM. 0.7% of 370,000 active;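 active means inhibition above a per-plate cutoff, mean inhibition of test wells between control levels plus 3 SD, cut at about 38% in these data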;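 further: cells cotransfected with COUP-TFII expression vector driving the NGFI-A reporter; 0% = median of COUP-TF2 test wells and 100% = reporter-only cells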
Target sequence (P24468 whole entry, looked up): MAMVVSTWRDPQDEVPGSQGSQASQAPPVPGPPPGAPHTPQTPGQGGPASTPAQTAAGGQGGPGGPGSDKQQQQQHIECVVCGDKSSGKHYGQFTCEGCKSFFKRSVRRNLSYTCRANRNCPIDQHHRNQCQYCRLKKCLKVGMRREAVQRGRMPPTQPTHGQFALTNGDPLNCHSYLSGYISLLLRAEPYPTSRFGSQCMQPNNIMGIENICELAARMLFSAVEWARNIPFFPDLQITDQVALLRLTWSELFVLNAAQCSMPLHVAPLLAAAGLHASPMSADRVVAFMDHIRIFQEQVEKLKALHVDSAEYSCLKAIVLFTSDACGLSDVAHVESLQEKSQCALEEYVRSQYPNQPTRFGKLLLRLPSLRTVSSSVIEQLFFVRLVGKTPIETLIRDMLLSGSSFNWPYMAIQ
GalR3 antag – blocks the human galanin receptor 3; 0.44% of 360,000 active; HEK293 GalR3-CNG cAMP membrane potential fluorescence; galR3 body fused to GalR1 C-terminus; AID 651719; O60755; inhibition, % at 3 µM;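 active means inhibition above the screen-wide average plus 3 SD, cut at about 13% in these data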;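 further: forskolin and galanin both at EC90 stimulate the cells; cAMP rise reported by CNG channel membrane potential dye signal; 0% = forskolin plus galanin with DMSO and 100% = forskolin alone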
Target sequence (O60755 1-299 limits assumed): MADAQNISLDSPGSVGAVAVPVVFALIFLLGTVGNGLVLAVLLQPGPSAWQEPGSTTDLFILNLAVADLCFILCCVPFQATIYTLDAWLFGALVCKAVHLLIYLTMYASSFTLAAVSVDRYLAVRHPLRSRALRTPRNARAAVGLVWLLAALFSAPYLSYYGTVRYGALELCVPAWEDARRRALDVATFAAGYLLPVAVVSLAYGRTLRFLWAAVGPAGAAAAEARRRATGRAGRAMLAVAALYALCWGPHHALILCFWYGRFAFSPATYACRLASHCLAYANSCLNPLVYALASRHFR
SMARCA2 act conf – SMARCA2 activation, confirmation screen | AID 652260 | shares compounds with SMARCA2 act | activation, % at 9.1 µM | 30% of 3,500 active | MG213 cells, MMTV-luciferase with dexamethasone, luminescence, overnight; MG213 cells expressing E1A, Rb sequestered; DMSO wells 0%, reference activator 100%;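 active means activation above its plate's cutoff, the mean activation of tested wells plus 3 SD, cut at about 7.9% in these data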
VP16 Luc act – counter-screen for SMARCA2 activators: GAL4-VP16 luciferase reporter activation. shares compounds with SMARCA2 act. HEK293 GAL4-VP16 pG5luc reporter, luciferase luminescence; scaled: DMSO wells 0%, SAHA wells 100%. activation, % at 9.1 µM. 41% of 3,500 active. AID 686939;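 active means activation above the solvent-only control well mean plus 3 SD, averaged across control plates, cut at about 5.2% in these data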
The depositor's hits bear a star; . = not tested or not shown.

SMILES	GAA850 FXN act	SMARCA2 act	Gli-Sufu antag	H9c2 protect	COUP-TFII inh	GalR3 antag	SMARCA2 act conf	VP16 Luc act
CC(C)[C@H](NC(=O)c1ccco1)C(=O)N(C)Cc1ccc(C(F)(F)F)cc1	0.3	-1.3	-21.0	-3.7	1.2	-9.3	.	.
Cc1ccccc1C(=O)N1CCC(C(=O)Nc2cccc(S(=O)(=O)N3CCCCC3)c2)CC1	-1.4	-3.5	-7.5	-9.2	33.5	-2.6	.	.
O=S1(=O)c2ccccc2-c2c(nnn2Cc2ccccc2)CN1C1CC1	.	2.6	.	.	-1.9	.	.	.
CC1CCC2(CCC(=O)N2CCCOC(=O)c2ccccc2)CC1 (centres undefined)	.	0.1	.	.	-5.0	.	.	.
Cc1ccc(CNC(=O)OC(C)(C)C)c(/C=C/S(=O)(=O)NCc2ccc(F)cc2)c1	.	0.4	.	.	6.3	.	.	.
CCOc1ccc(C(=O)Nc2cccc3ncccc23)cc1Cl	0.8	-3.4	15.9	-1.3	8.6	-9.4	.	.
CC(=O)Nc1cccc(OCC(=O)Nc2ccccc2)c1	4.6	4.0	-44.4	-0.7	-33.7	-3.0	.	.
Cc1cccc(N2CCN(C(C(=O)NCc3ccccc3)c3ccc(F)cc3)CC2)c1C (centres undefined)	.	-0.5	.	.	11.0	-7.0	.	.
COc1ccc2cc3cc(C(=O)NC(C)C)oc3nc2c1	2.3	9.1*	-78.9	3.0	-28.2	-4.0	5.5	4.8
COc1ccc(C2C=C(C)Nc3ncnn32)cc1 (centres undefined)	-0.1	1.9	-6.1	3.5	-16.5	-6.8	.	.
O=c1c2ccccc2sn1-c1cccc(Cl)c1	-6.4	12.9*	.	-31.5	11.9	-5.1	3.3	1.2
O=C(Nc1ccccc1C(=O)NCc1ccccc1)C1=CSCCO1	-1.8	11.7*	-0.5	-0.7	10.6	-8.8	-1.8	0.7
Cc1cc(NC(=O)c2ccco2)ncc1NC(=O)Cc1ccccc1	1.7	10.8*	-39.5	7.4	-37.4	-3.1	12.3*	3.3
Nc1nc(SCC(=O)N2CCCc3ccccc32)[nH]c(=O)c1-c1ccccc1	0.9	10.6*	-1.6	-0.6	-19.3	-2.7	-2.8	1.0
CN(C(=O)[C@@H](C1CC1)[C@@H](O)c1ccc(Cl)cc1)c1ccccc1	.	0.3	.	.	-10.4	.	.	.
CCOC(=O)c1cc(C#N)c(N2CCN(c3ccc(OC)cc3)CC2)[nH]c1=O	0.5	-5.0	-20.0	12.6	-5.4	0.9	.	.
Cc1ccccc1N/N=C/c1c(C)nc2ccccn12	3.1	-2.4	10.0	8.2	5.2	-6.0	.	.
Cc1ccc(-n2c(SCC(N)=O)nc3c(c2=O)C2(CCCC2)Cc2ccccc2-3)cc1	-7.0	8.0*	5.3	-10.3	7.2	-10.1	-2.0	-1.2
COc1ccc(OC)c(CCNC(=O)c2ccc(CS(=O)Cc3ccc(Cl)cc3)o2)c1 (centres undefined)	-0.2	-1.7	3.7	-6.8	17.9	-2.1	.	.
Cc1ccc(C(=O)Nc2ccc(NC(=O)c3cccs3)cc2)cc1[N+](=O)[O-]	1.6	9.0*	6.4	2.3	-7.2	-1.1	3.5	0.7
COc1ccc(C(=O)CSc2nccn2C)cc1	4.5	11.1*	-2.4	8.9	-33.6	-10.3	4.5	4.6
COc1ccc(C2CC(c3ccc(OC)c(OC)c3)=NN2C(=O)c2ccccc2)cc1 (centres undefined)	5.5	13.3*	1.3	-1.0	-30.3	4.4	12.5*	3.1
CCOC(=O)C1CCN(CC(C)(C)NS(=O)(=O)c2ccccc2)CC1	1.4	-2.1	15.4	0.3	-1.4	-8.3	.	.
C/C(=N\NC(=O)c1ccc(Cl)cc1)c1cccs1	2.8	8.4*	-87.1	-21.7	-52.1	4.7	20.4*	13.6*
Cc1ccc(NC(=O)CSc2cccc[n+]2[O-])c([N+](=O)[O-])c1	1.9	8.4*	-7.2	1.3	1.7	0.3	0.3	0.6
SMILES	GAA850 FXN act	SMARCA2 act	Gli-Sufu antag	H9c2 protect	COUP-TFII inh	GalR3 antag	SMARCA2 act conf	VP16 Luc act
CC(COc1ccc(F)cc1)CN1CCC(C(O)(c2ccccc2)c2ccccc2)CC1 (centres undefined)	.	-6.6	.	.	10.0	.	.	.
Cc1ccc(-c2nc(-c3cccnc3)no2)c(C)c1	4.2	9.2*	-110.3	-4.9	-34.2	-1.9	18.7*	13.1*
CC1CCCN(CCCNC(=O)c2cc3c(Cl)nc4ccccc4c3s2)C1 (centres undefined)	4.4	14.7*	42.7	-7.4	-4.2	-8.1	26.5*	1.9
O=c1[nH]nc(CNc2ccc(Cl)cc2Cl)c2ccccc12	5.5	-1.1	4.0	30.3	4.7	1.4	.	.
CCOC(=O)c1c(C)[nH]c(C(=O)OCC(=O)Nc2ccc(Cl)cn2)c1C	1.8	-2.4	1.1	1.2	3.4	-1.0	.	.
OC(c1ccc(Cl)c(Cl)c1)c1ncc(-c2ccccc2C(F)(F)F)[nH]1 (centres undefined)	-0.5	-3.9	.	-7.7	-14.0	-6.9	.	.
CSc1nsc(SCC(=O)N2CCN(c3ccccc3)CC2)n1	0.4	0.9	0.6	2.3	2.5	0.4	.	.
CCOC(=O)c1[nH]c2cc(OC)c(OC)cc2c1NC(=O)c1nonc1C	-0.4	9.9*	10.5	6.7	-11.9	-1.9	-1.9	-1.8
CCC(c1ccc(OC)cc1)c1cn(C)c2ccccc12 (centres undefined)	.	-4.6	.	.	-10.3	.	.	.
CCC(=O)Nc1ccc(NC(=O)CSc2nnnn2-c2cccnc2)cc1C	3.2	9.7*	-9.0	-1.2	-13.3	-8.4	-2.1	0.9
Cc1ccc(S(=O)(=O)CC(CN2CCOCC2)N2CCOCC2)cc1 (centres undefined)	1.8	-3.3	-2.2	3.8	9.7	-1.1	.	.
CNC(=O)c1ccsc1NC(=O)c1sc2ccccc2c1Cl	4.2	11.1*	-10.6	-5.1	-25.9	-3.3	12.3*	7.5*
C/C(=N/NC(=O)c1ccco1)c1cccnc1	5.4	8.3*	-11.2	7.7	-31.3	-7.6	-0.8	3.6
C/C(=N/NC(=O)c1ccoc1C)c1cccs1	.	13.3*	.	.	-46.1	.	9.2*	5.2*
Cc1ccc(CSc2nnc(-c3ccc(NS(=O)(=O)c4ccccc4)cc3)o2)cc1	1.9	11.3*	11.3	-8.0	-0.3	-11.8	-2.0	-1.5
CN(Cc1cc(=O)[nH]c2ccccc12)C(=O)c1ccccc1	1.6	9.4*	-6.4	3.0	-12.8	-5.9	0.2	1.2
Cc1cc(C)cc(Cn2cc(CN3CC(N4CCCC4)CS3(=O)=O)nn2)c1 (centres undefined)	.	-3.7	.	.	-12.6	0.1	.	.
Cc1ccc2nc(-c3ccc(F)cc3)c(Cc3cccc(Cl)c3)n2c1	.	12.8*	.	-5.8	-51.7	-8.1	7.3	7.3*
Cc1cc(NC(=O)c2ccco2)ccc1NC(=O)c1ccco1	1.5	9.7*	-19.2	1.2	-13.1	-7.5	-1.2	1.3
CN(C)CCNC(=O)c1cccc2ccc(-c3ccc(-c4ccccc4)cc3)nc12	1.3	8.6*	18.3	-20.1	-5.1	-11.1	23.7*	0.0
O=C(NCc1cccs1)O[C@H]1CC[C@@]23CCCN2C(=O)CCC[C@H]3C1	.	.	.	.	-6.5	.	.	.
